# This is a sample that favours compounds with a hit; in the whole collection about 3.1% have one here.
# VDR inhibitor = blocks the human vitamin D receptor; P11473; VDR-SRC2-3 peptide fluorescence polarization, 2 h; Potency, µM, inactives show max response, negative = inhibition, hits mostly inhibitors; 400,000 tested, 0.93% active; AID 504847; also: potency is read from the fitted curve at half-maximal effect; % is scaled to controls: 0 for no effect and ±100 for the full control effect
# Target sequence (P11473 whole entry, looked up): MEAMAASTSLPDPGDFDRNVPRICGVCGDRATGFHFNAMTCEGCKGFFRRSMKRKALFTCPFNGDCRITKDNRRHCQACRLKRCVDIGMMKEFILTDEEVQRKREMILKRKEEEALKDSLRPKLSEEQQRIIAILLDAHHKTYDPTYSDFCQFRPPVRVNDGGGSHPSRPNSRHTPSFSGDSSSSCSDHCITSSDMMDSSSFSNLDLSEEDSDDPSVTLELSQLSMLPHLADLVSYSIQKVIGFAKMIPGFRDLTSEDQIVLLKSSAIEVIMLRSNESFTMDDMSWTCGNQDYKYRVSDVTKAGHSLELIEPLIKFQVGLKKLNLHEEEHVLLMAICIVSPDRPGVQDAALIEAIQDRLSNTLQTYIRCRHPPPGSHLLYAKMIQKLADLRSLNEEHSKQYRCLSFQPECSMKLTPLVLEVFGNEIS
#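 After 23 nl compound addition and a short centrifugation, plates sat for 2 hours at ambient temperature; polarization of fluorescence then indicated loss of VDR binding to peptide SRC2-3.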
# GLS inhibitor = inhibitors of human glutaminase (GLS); GLS enzymatic activity, qHTS titration; O94925; Potency, µM (titrated, usually from 45.5 µM), without a hit: at the top dose activity change, negative = inhibition, usual class: inhibitors; 410,000 tested, 0.21% active; AID 624170; also: potency is read from the fitted curve at half-maximal effect; % is scaled to controls: 0 for no effect and ±100 for the full control effect
#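 hKGA in 45 mM KH2PO4 (pH 8.2), 0.02% Tween-20 with compound, then 1mM L-Glutamine (stock as added) plus glutamate oxidase/HRP/Amplex red coupling mix. Fluorescence read initially and after 30 min at RT; signal change reflects glutamate formation.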
# PI4K2A inh = blocks human PI4K2A kinase activity | purified PI4K2A, ADP-Glo luminescence, 1 h; active compounds read low | AID 1346378 | Q9BTU6 | activity change, negative = inhibition, % at 76.9 µM | 420,000 tested, 0.13% active; in the data active = activity change below about -50%; inconclusive = mostly about -30% to -49%;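 also: -100% = wells without enzyme as full effect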
#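 ADP-Glo luminescence measured ADP generated by PI4K2A enzyme (4 ug/mL before mixing) with 1.2 mM PI substrate (pre-mix) and 300 microM ATP (pre-mix). Tris pH7.5 buffer with MgCl2, Triton X-100; 1 h reaction at ambient temperature.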
# PLK1 PBD inh = PLK1 (human) polo-box domain binding inhibition. Potency, µM, for the others: max response, negative = inhibition, actives largely listed as inhibitors. 360,000 tested, 2.8% active. Plk1 PBD binding of FITC phosphopeptide, fluorescence polarization. P53350; also: potency is read from the fitted curve at half-maximal effect; series mostly up to about 57 µM; % is scaled to controls: 0 for no effect and ±100 for the full control effect; nearly all actives have a fitted effect of over 65% in size
# KAT2A inh = inhibitors of human GCN5L2 histone acetyltransferase. GCN5L2 HAT assay, ThioGlo1 CoA-SH fluorescence. Potency, µM (doses to about 58.9 µM), for the others: top-dose activity change, negative = inhibition, actives largely listed as inhibitors. 390,000 tested, 0.21% active; also: potency is read from the fitted curve at half-maximal effect; % is scaled to controls: 0 for no effect and ±100 for the full control effect
#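 GCN5L2 (20nM final) in 50mM HEPES, 0.1mM EDTA pH 7.5, 0.01% Tween-20 was preincubated 15 min at room temperature with compound, then given ThioGlo1 (50uM), H3(1-25) peptide (75uM) and acetyl-CoA (70uM); CoA-thiol fluorescence (Ex340/Em540) was read at 0 and 20 min.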
# VDR confirm = inhibits human vitamin D receptor, primary hit validation; shares compounds with VDR inhibitor; VDR-coactivator inhibition assay, qHTS confirmation; Potency, µM, usual class: inhibitors; 840 tested, 89% active; AID 602199; also: potency is read from the fitted curve at half-maximal effect
# VDR FP = VDR (human) coactivator binding inhibition, fluorescein polarization; shares compounds with VDR inhibitor; VDR-coactivator binding, fluorescein fluorescence polarization; Potency, µM (titrated, usually from 57.1 µM), inactives show at the top dose activity change, negative = inhibition, actives largely listed as inhibitors; 840 tested, 48% active; also: potency is read from the fitted curve at half-maximal effect
# VDR bla = inhibits human VDR in beta-lactamase reporter cells. shares compounds with VDR inhibitor. VDR beta-lactamase reporter cells, FRET ratio; cells co-treated with VDR agonist LG190178. Potency, µM (doses to about 46.1 µM), for inactives: top-dose activity change, negative = inhibition, usual class: inhibitors. 840 tested, 23% active; also: potency is read from the fitted curve at half-maximal effect; % is scaled to controls: 0 for no effect and ±100 for the full control effect
# VDR cytotox = cell toxicity, VDR inhibitor hit counter-screen. shares compounds with VDR inhibitor. cytotoxicity counter-screen, cell viability, qHTS. Potency, µM (highest dose often 48.3 µM), for inactives: at the top dose activity change, negative = cytotoxicity, hits mostly cytotoxic. 840 tested, 18% active;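 also: potency is read from the fitted curve at half-maximal effect; plate controls were DMSO for no effect and high-concentration cycloheximide for full effect; nearly all actives have a fitted effect of over 75% in size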
# Starred values were filed as active, the others as inactive; ? = inconclusive; · = no result shown; ! = a repeat was not active. Unless noted, calls follow the shape of the dose curve; as a rule, active = well fitted curve in the direction sought with a large enough effect; inconclusive = small, poorly fitted or top-dose-only effect, or another doubt; inactive = no such curve, though single readings can be large; an effect the other way counts as inactive or inconclusive.
SMILES,VDR inhibitor,GLS inhibitor,PI4K2A inh,PLK1 PBD inh,KAT2A inh,VDR confirm,VDR FP,VDR bla,VDR cytotox
S=C(Nc1ccccc1)OC1CCC12CCC(c1ccccc1)CC2 (centres undefined),·,·,-6,·,·,·,·,·,·
Cc1ccccc1OCCCN1C(=O)C(=O)c2cccc(C)c21,32µM*,9%,17,?,-16%,?,11µM*,2%,20%
O=C(Nc1ccc2ccccc2c1)c1nc(S(=O)(=O)Cc2ccccc2F)ncc1Cl,·,·,·,·,·,3.5*,3.5µM*,18µM*,19µM*
CCOC(=O)C1=C(Cc2ccc(F)cc2)C(=O)c2ccccc2C1=O,4.5µM*,10%,-2,9.5µM*,-13%,5.3*,?,-9%,-18%
Oc1ccc(NCc2ccccc2OCc2ccccc2)cc1,50µM*,?,?,0%,-9%,14*,14µM*,6%,?
CC(=O)C1=C(c2ccc(Br)cc2)C(=O)c2ccccc2C1=O,25µM*,5%,2,-21%,-2%,5*,7.9µM*,2.9µM*,8.4µM*
O=C1/C(=C/c2cccc([N+](=O)[O-])c2)CCc2ccccc21,?,6%,7,-15%,-8%,13*,25µM*,?,?
NC(=O)c1c(NC(=O)C2COc3ccccc3O2)sc2c1CCN(Cc1ccccc1)C2 (centres undefined),3%,-7%,-1,31%,-7%,·,·,·,·
O=S(=O)(Nc1c(S(=O)(=O)c2ccccc2)c2nc3ccccc3nc2n1C1CCCCC1)c1ccccc1,?,-17%,?,4.2µM*,-17%,0.35*,0.35µM*,-15%,-18%
CC1C/C(=C/c2ccncc2)C(=O)/C(=C/c2ccncc2)C1 (centres undefined),22µM*,-17%,-20,-27%,-11%,6.7*,3.5µM*,5.2µM*,21µM*
Cc1cccc(CS(=O)(=O)c2ncc(Cl)c(C(=O)Nc3c(C)cccc3C)n2)c1,22µM*,1%,-5,19µM*,-12%,6.7*,?,15µM*,?
N#C/C(=C1\C(=O)Nc2c(Cl)cc(Cl)cc21)c1nnc2n1CCCCC2,28µM*,23%,-4,?,-7%,6.7*,25µM*,35%,18%
Cc1c(Cl)cccc1NC(=S)N1CCN(C(=O)c2ccco2)CC1,-26%,1%,2,-8%,-2%,·,·,·,·
O=C(CSc1nc2cc(S(=O)(=O)N3CCOCC3)ccc2o1)Nc1c(F)cccc1F,18µM*,21%,-5,2.7µM*,-22%,11*,7.1µM*,2%,5%
CCC(C)[C@H](NC(=O)OC(C)(C)C)C(=O)N[C@@H](Cc1ccccc1)C(=O)OC (some centres undefined),·,·,0,·,·,·,·,·,·
COc1cc(CN(C)C)cc(C=O)c1O,7%,0%,-4,-9%,?,·,·,·,·
COc1cc(C(=O)N/N=C/c2ccc3c(c2)c2ccccc2n3C)ccc1O,-2%,-9%,2,-4%,-9%,·,·,·,·
Nc1ccccc1Sc1nc2ccccc2[nH]1,20µM*,5%,-2,13µM*,?,21*,14µM*,6%,7%
O=C(CCCn1c(=O)c2cccn2c2ccccc21)Nc1cccc(Cl)c1,8%,0%,2,·,-2%,·,·,·,·
O=C(Nc1ccc2c(c1)OCO2)O[C@@H]1CC[C@@]23CCCN2C(=O)CCC[C@H]3C1,·,·,1,·,·,·,·,·,·
CC(=O)NCCCN(Cc1ccc(Cl)c(Cl)c1)c1ccc(Br)cn1,-23%,·,·,·,·,·,·,·,·
COCC(=O)n1nc(NCc2ccc(OC)cc2)nc1NCc1ccc(OC)cc1,-28%,?,4,12µM*,0%,·,·,·,·
COC(=O)C1CN(Cc2cn(CCC3OCCO3)nn2)CCS(=O)(=O)N1Cc1ccc(Cl)cc1 (centres undefined),·,·,-4,·,·,·,·,·,·
COc1ccc(Cc2ccccc2C(=O)O)cc1,10%,8%,0,-9%,·,·,·,·,·
O=C(c1ccc(Cl)cc1)C(CN1CCCCC1)c1ccccc1 (centres undefined),20µM*,5%,30,?,19%,?,22µM*,13µM*,18µM*
SMILES,VDR inhibitor,GLS inhibitor,PI4K2A inh,PLK1 PBD inh,KAT2A inh,VDR confirm,VDR FP,VDR bla,VDR cytotox
CCn1c(=O)n(CC(=O)N2CCOCC2)c(=O)c2ccccc21,·,·,2,·,·,·,·,·,·
COc1ccc(OC)c(NC(=O)c2nc(S(=O)(=O)Cc3ccccc3)ncc2Cl)c1,10µM*,?,5,?,?,12*,?,8.2µM*,8.2µM*
O=S(=O)(NCc1ccccc1)c1ccc(Cl)cc1,-6%,0%,-6,-14%,?,·,·,·,·
CCCn1nnc(NC(=O)c2ccc(-c3cccc(Cl)c3)o2)n1,-3%,5%,-14,-7%,-10%,·,·,·,·
COC1=C(C)C(O)=C(C(=O)/C=C/c2ccccc2)C(=O)C1(C)C,20µM*,5%,-3,-3%,-12%,17*,20µM*,?,-3%
COc1cc(NC(=O)c2ccccc2)c(C)cc1NC(=O)CSc1nnc(-c2ccccc2F)n1-c1ccc(C)cc1,·,·,-7,·,·,·,·,·,·
CS(=O)(=O)c1sc(C#N)c2c1C(=O)CC(c1ccccc1)C2 (centres undefined),14µM*,3%,11,5.3µM*,-4%,8.4*,?,15µM*,3.7µM*
CCCOc1ccc(/C=C2/C(=O)ON=C2C)cc1OCC,?,4%,3,1.7µM*,2%,13*,7.1µM*,?,-27%
CC(=O)Oc1cccc(/C=c2\sc3nc(-c4ccco4)nn3c2=O)c1,?,-13%,1,?,-2%,11*,?,0%,18%

# Compound activity deposited in PubChem by National Center for Advancing Translational Sciences (NCATS).
